# Measurements published in the supplement of paper PMC8975748.
# Structures can show the parent of a compound that is named as a salt.
# Test system: Saccharomyces cerevisiae BY4741 SeMeCo community
# Assay: z-score of subpopulation abundance vs DMSO median, subpopulation auxotrophic for HL; higher = larger share of this subpopulation than in DMSO controls
# Conditions: 10 µM; 24 h; SM minimal medium; subpopulation (auxotrophy): HL
# Protocol: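 Fluorescent four-plasmid SeMeCo (self-establishing metabolically cooperating S. cerevisiae BY4741 community; plasmids pH-mRuby2, pL-mWasabi, pU-eCFP, pM-TagRFP657) was grown 24 h in minimal SM medium with each Selleck FDA-approved drug at 10 µM in 384-well plates. Cells were fixed and imaged by high-content confocal microscopy. For each auxotrophic subpopulation (and the prototroph), a z-score gives the deviation from the DMSO vehicle-control population median.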
row,Compound,z-score of subpopulation abundance
1,CCn1cc(C(=O)O)c(=O)c2cc(F)c(N3CCNCC3)nc21 [Enoxacin],0.3
2,CC(C)N1CCN(c2ccc(OCC3COC(Cn4cncn4)(c4ccc(Cl)cc4Cl)O3)cc2)CC1 (stereo not given) [Terconazole],-0.76
3,CC(C)c1c(C(=O)Nc2ccccc2)c(-c2ccccc2)c(-c2ccc(F)cc2)n1CC[C@@H](O)C[C@@H](O)CC(=O)O [Atorvastatin Calcium],6.43
4,Nc1nc2ccc(OC(F)(F)F)cc2s1 [Riluzole],-0.55
5,COC(=O)C1=C(C#N)NC(C)=C(C(=O)OC(C)C)C1c1cccc([N+](=O)[O-])c1 (stereo not given) [Nilvadipine],-0.05
6,CO[C@@]1(NC(=O)Cc2cccs2)C(=O)N2C(C(=O)O)=C(COC(N)=O)CS[C@@H]21 [Cefoxitin sodium],-0.41
7,Cc1cccc(Nc2ccccc2C(=O)O)c1C [Mefenamic Acid],0.24
8,COc1ccc(C[C@H](N)C(=O)N[C@H]2[C@@H](O)[C@H](n3cnc4c(N(C)C)ncnc43)O[C@@H]2CO)cc1 [Puromycin 2HCl],-0.16
9,CC(=O)OC1CC2(C)C(CC(O)C3C4(C)CCC(O)C(C)C4CCC32C)C1=C(CCC=C(C)C)C(=O)O (stereo not given) [Fusidine],2.33
10,COc1ccc([C@@H]2Sc3ccccc3N(CCN(C)C)C(=O)[C@@H]2OC(C)=O)cc1 [Diltiazem HCl],-0.78
11,CCN(CC)CCNC(=O)c1cc(Cl)c(N)cc1OC [Metoclopramide],-0.39
12,C[C@]1(COc2ccc(N3CCC(Oc4ccc(OC(F)(F)F)cc4)CC3)cc2)Cn2cc([N+](=O)[O-])nc2O1 [Delamanid],0.9
13,CC(=O)OCC1=C(C(=O)O)N2C(=O)[C@@H](NC(=O)Cc3cccs3)[C@H]2SC1 [Cephalothin],-0.42
14,C[C@@H](O)[C@H]1C(=O)N2C(C(=O)O)=C([C@H]3CCCO3)S[C@H]12 [Faropenem Sodium],0
15,CO/N=C(\C(=O)N[C@@H]1C(=O)N2C(C(=O)OCOC(=O)C(C)(C)C)=C(/C=C\c3scnc3C)CS[C@H]12)c1csc(N)n1 [Cefditoren Pivoxil],1.56
16,C[C@@H]1[C@H](O)[C@@H](C)/C=C/C=C/C=C/C=C/C=C/C=C/C=C/[C@H](O[C@@H]2O[C@H](C)[C@@H](O)[C@H](N)[C@@H]2O)C[C@@H]2O[C@](O)(C[C@@H](O)C[C@@H](O)[C@H](O)CC[C@@H](O)C[C@@H](O)CC(=O)O[C@H]1C)C[C@H](O)[C@H]2C(=O)O [Amphotericin B],8.48
17,CC(=O)N1CCN(c2ccc(OCC3COC(Cn4ccnc4)(c4ccc(Cl)cc4Cl)O3)cc2)CC1 (stereo not given) [Ketoconazole],-0.6
18,CC1(C)S[C@@H]2[C@H](NC(=O)[C@H](N)c3ccc(O)cc3)C(=O)N2[C@H]1C(=O)O [Amoxicillin trihydrate],-0.69
19,Cc1cc(NS(=O)(=O)c2ccc(N)cc2)nc(C)n1 [sulfaisodimidine],-0.94
20,CCC(=O)NS(=O)(=O)c1ccc(-c2c(-c3ccccc3)noc2C)cc1 [Parecoxib],0.12

row,Compound,z-score of subpopulation abundance
1,OB1OCc2cc(F)ccc21 [Tavaborole (AN-2690)],17.6
2,COc1ccc(C(C)=O)c(O)c1 [Paeonol],-0.25
3,CN[C@H](CC(C)C)C(=O)N[C@H]1C(=O)N[C@@H](CC(N)=O)C(=O)N[C@H]2C(=O)N[C@H]3C(=O)N[C@H](C(=O)N[C@H](C(=O)O)c4cc(O)cc(O)c4-c4cc3ccc4O)[C@H](O)c3ccc(c(Cl)c3)Oc3cc2cc(c3O[C@@H]2O[C@H](CO)[C@@H](O)[C@H](O)[C@H]2O[C@H]2C[C@](C)(N)[C@H](O)[C@H](C)O2)Oc2ccc(cc2Cl)[C@H]1O [Vancomycin HCl],-0.36
4,CN(C)CCOc1ccc(/C(=C(/CCCl)c2ccccc2)c2ccccc2)cc1 [Toremifene Citrate],1.37
5,CC1=C[C@H]2C(=O)O[C@H]3C[C@@H](C/C=C(\C)C[C@@H](C)/C=C/C=C4\CO[C@H](/C1=N\O)[C@@]42O)O[C@@]1(CC[C@H](C)[C@@H](C)O1)C3.CC[C@H]1O[C@]2(CC[C@@H]1C)C[C@@H]1C[C@@H](C/C=C(\C)C[C@@H](C)/C=C/C=C3\CO[C@@H]4/C(=N\O)C(C)=C[C@@H](C(=O)O1)[C@]34O)O2 [Milbemycin Oxime],1.42
6,CO[C@H]1C[C@@H]2CC[C@@H](C)[C@@](O)(O2)C(=O)C(=O)N2CCCC[C@H]2C(=O)O[C@H]([C@H](C)C[C@@H]2CC[C@H](n3cnnn3)[C@H](OC)C2)CC(=O)[C@H](C)/C=C(\C)[C@@H](O)[C@@H](OC)C(=O)[C@H](C)C[C@H](C)/C=C/C=C/C=C/1C [Zotarolimus(ABT-578)],15.7
7,Cc1nccn1CC1CCc2c(c3ccccc3n2C)C1=O (stereo not given) [Ondansetron HCl],-0.77
8,CC[C@@H]([C@H](C)O)n1ncn(-c2ccc(N3CCN(c4ccc(OC[C@@H]5CO[C@@](Cn6cncn6)(c6ccc(F)cc6F)C5)cc4)CC3)cc2)c1=O [Posaconazole],10.8
9,CN(C)c1ccc(O)c2c1C[C@H]1C[C@H]3[C@H](N(C)C)C(=O)C(C(N)=O)=C(O)[C@@]3(O)C(=O)C1=C2O [Minocycline HCl],0.73
10,CCN(CC)CCOC(=O)c1ccc(N)cc1Cl [Chloroprocaine HCl],-0.09
11,C[C@H]1c2cccc(O)c2C(O)=C2C(=O)[C@]3(O)C(O)=C(C(N)=O)C(=O)[C@@H](N(C)C)[C@@H]3[C@@H](O)[C@@H]21 [Doxycycline],-0.31
12,Nc1ccc(S(=O)(=O)Nc2ncccn2)cc1 [Sodium sulfadiazine],0.08
13,CC[C@H]1OC(=O)[C@H](C)[C@@H](O[C@H]2C[C@@](C)(OC)[C@@H](O)[C@H](C)O2)[C@H](C)[C@@H](O[C@@H]2O[C@H](C)C[C@H](N(C)C)[C@H]2O)[C@](C)(O)C[C@@H](C)[C@@H]2N[C@@H](COCCOC)O[C@H]([C@H]2C)[C@]1(C)O [Dirithromycin],-0.09
14,CCC(=O)O[C@@H]1CC(=O)O[C@H](C)C/C=C/C=C/[C@H](O)[C@H](C)C[C@H](CC=O)[C@H](O[C@@H]2O[C@H](C)[C@@H](O[C@H]3C[C@@](C)(O)[C@@H](OC(=O)CC)[C@H](C)O3)[C@H](N(C)C)[C@H]2O)[C@H]1OC [Midecamycin],1.52
15,CC1(C)S[C@@H]2[C@H](NC(=O)Cc3ccccc3)C(=O)N2[C@H]1C(=O)O [Benzathine penicilline],-0.03
16,CCn1cc(C(=O)O)c(=O)c2cc(F)c(N3CCN(C)CC3)cc21 [Pefloxacin Mesylate Dihydrate],0.3
17,CN(C)CCC=C1c2ccccc2CCc2ccccc21 [Amitriptyline HCl],-0.48
18,CC(N)C12CC3CC(CC(C3)C1)C2 (stereo not given) [Rimantadine],-0.19
19,O=C1CN2Cc3c(ccc(Cl)c3Cl)N=C2N1 [Anagrelide HCl],0.5
20,COc1ccc2[nH]c([S+]([O-])Cc3ncc(C)c(OC)c3C)nc2c1 (stereo not given) [Omeprazole Sodium],0.77
